# D3 antag – qHTS of D3 Dopamine Receptor Antagonist: qHTS | D(3) dopamine receptor (Homo sapiens), P35462 | max response, negative = inhibition, % | 360,000 compounds, 2.5% hits | D3R cells, DiscoveRx beta-arrestin luminescence, antagonist mode; active compounds read low; in the data active = max response below about -50%; note: % is set by controls: 0 for no effect and ±100 for the full control effect
# Target sequence (P35462 whole entry, looked up): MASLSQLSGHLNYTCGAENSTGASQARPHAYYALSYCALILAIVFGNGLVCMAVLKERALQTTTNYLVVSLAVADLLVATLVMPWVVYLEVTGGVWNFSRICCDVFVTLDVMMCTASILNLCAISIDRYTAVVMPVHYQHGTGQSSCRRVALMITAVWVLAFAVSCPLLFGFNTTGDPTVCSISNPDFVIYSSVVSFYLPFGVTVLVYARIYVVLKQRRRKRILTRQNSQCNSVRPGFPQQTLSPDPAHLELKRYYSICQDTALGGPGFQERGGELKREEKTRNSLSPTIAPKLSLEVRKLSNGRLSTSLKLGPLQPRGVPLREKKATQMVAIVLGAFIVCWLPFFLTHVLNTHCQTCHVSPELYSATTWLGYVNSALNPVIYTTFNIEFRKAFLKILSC
#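 Cells expressing the human receptor were seeded at 1500 cells/well, incubated overnight at 37 degrees C in 5% CO2, then exposed to library compounds with dopamine controls for 90 minutes at 37 degrees C before luminescent detection.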
# DRD3 agonist – qHTS of D3 Dopamine Receptor Agonist: qHTS | D(3) dopamine receptor (Homo sapiens), P35462 | D3R DiscoveRx beta-arrestin cells, luminescence, 90 min | max activation, % | 410,000 compounds, 0.58% hits | AID 652048, 2013; in the data active = max activation above about 30%; note: 0% is about no effect
#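 Cells at 1500/well, incubated overnight, then treated with pinned compounds (dopamine as control) for 90 min at 37 degrees C. DiscoveRx reagent added for 30 - 60 minutes at room temperature; luminescence read.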
# D1 antagonist – Antagonist of Human D 1 Dopamine Receptor: qHTS; D(1A) dopamine receptor (Homo sapiens), P21728; activity change, negative = inhibition, % at 10 µM; HEK293 TREx D1 cells, calcium flux, dopamine EC80; active compounds read low; 360,000 compounds, 3.2% hits; in the data active = activity change below about -30%; note: % is set by controls: 0 for no effect and ±100 for the full control effect
#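 Inducible Hek293 Trex D1 cells (tetracycline, overnight, 30 C). Calcium dye 30–90 min RT. Antagonist mode: EC80 dopamine added after 180 s compound read.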
# D1 ag – Allosteric Agonists of the Human D1 Dopamine Receptor: qHTS | 360,000 compounds, 1% hits | D(1A) dopamine receptor (Homo sapiens), P21728 | HEK293 T-REx D1 cells, calcium flux, agonist mode | activation, % at 2 µM | AID 504660, 2011; in the data active = activation above about 30%; note: 0% is about no effect
#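 Agonism was scored from calcium flux recorded over 180 s (1 read/s) after pintool compound addition, following a 10-cycle baseline. Cells were inducible force-coupled HEK293 TREx D1, plated overnight at 30 C and loaded with no-wash calcium dye.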
# D1 potentiator – Potentiators of Human D1 Dopamine Receptor: qHTS. HEK293 TREx D1 cells, calcium flux, dopamine EC20 potentiation. potentiation, % at 10 µM. D(1A) dopamine receptor (Homo sapiens), P21728. 360,000 compounds, 0.036% hits; in the data active = potentiation above about 30%; note: 0% is about no effect
# The depositor's hits bear a star; ? = inconclusive; · = no result given; ! = repeats disagree. Compounds with a hit are over-represented: about 6% of the library has one in this group of screens.
SMILES,D3 antag,DRD3 agonist,D1 antagonist,D1 ag,D1 potentiator
S=c1[nH]nc(-c2cccc(Cl)c2)n1Cc1ccccc1,10,1,-12,0,3
Cc1cc(C)nc(/N=C(\N)Nc2ccc(SC(F)F)cc2)n1,13,9,-49*,43*,-7
NC(=O)C[n+]1cccc2ccccc21,4,10,-4,45*,-5
CCOc1ccc(N2C(=O)CC(NC3CCN(C(=O)c4cccc(Cl)c4)CC3)C2=O)cc1 (centres undefined),23,1,0,6,0
O=C(CSc1nc(-c2cccs2)nc2cc(=O)[nH]n12)Nc1cccc(C(F)(F)F)c1,·,0,-38*,6,-2
CCn1c(CN2CCCCC2)nc2cc(NC(=O)c3cccc([N+](=O)[O-])c3)ccc21,·,-5,15,-1,0
COc1ccc(CNC(=O)[C@@H](NC(=O)C2CCN(S(=O)(=O)c3ccc(C)cc3)CC2)C(C)C)cc1OC,7,-3,-33*,0,4
N#CC1=C(N)OC2=C(CN(Cc3ccccc3)C/C2=C\c2cccnc2)C1c1cccnc1 (centres undefined),20,3,-30,5,-4
CC(=O)N1c2c(cc(Br)cc2S(=O)(=O)NCc2ccc(C)cc2)CC1C (centres undefined),?,-17,-2,4,2
CC(=O)Nc1c2c3c(cccc3n(C)c1=O)C(=O)c1ccccc1-2,-51*,-15,-12,3,2
O=C(Nc1ccc(Cl)c(Cl)c1)C1CCCCC1,8,6,-32*,8,-8
CCn1nc(C)cc1C(=O)NC1CC(C)(C)Cc2c1cnn2-c1cccc(F)c1 (centres undefined),18,2,-64*,0,-14
CCc1ccc(NC(=O)CSc2ncc(S(=O)(=O)c3cc(C)ccc3C)c(=O)[nH]2)cc1,·,8,-9,1,0
CCN1CCN(c2ncnc3scc(-c4ccc(OC)cc4)c23)CC1,-61*,-12,48,0,6
COc1ccc(NC(=O)c2cc3ccccc3o2)c(OC)c1,·,8,9,8,0
COc1ccc2[nH]c3c(c2c1)CCN1C(=O)C(CC(=O)NCC24CC5CC(CC(C5)C2)C4)C[C@H](C(=O)N(C(C)C)C(C)C)[C@@]31C (some centres undefined),-4,37*,·,·,·
O=C(Nc1ccc(Cl)cc1)N(CCCN1CCOCC1)Cc1cccs1,-10,-11,5,12,·
Cc1ccccc1-c1noc(-c2cccnc2N2CCN(c3ccccc3)CC2)n1,·,5,4,11,-2
COc1cccc(CNS(=O)(=O)c2ccc(-c3cc(C(F)(F)F)on3)s2)c1,·,0,-16,17,-5
Cc1cc(OCc2cc(C(=O)N(C)CCCN3CCOCC3)no2)cc(C)c1Cl,-3,-12,-16,35*,-18
CN1CCC(OC(=O)COc2ccccc2)CC1,-15,-3,5,2,-8
O=C1CCNc2ccc(-c3ccccc3)cc21,1,-2,-13,68*,-8
CCOC(=O)c1cc(S(=O)(=O)NCc2ccc(Cl)cc2)[nH]n1,·,3,-32*,2,-1
Cc1c(N=NC2=C(O)CC(C)(C)CC2=O)c(=O)n(-c2ccccc2)n1C,-63*,-45,-6,3,6
Cc1csc(NC(=O)C2CCN(S(=O)(=O)c3cccs3)CC2)n1,-12,-5,-3,13,-10
Cc1ccccc1Oc1cc(NC(=O)CCCn2nc(C)c([N+](=O)[O-])c2C)cc([N+](=O)[O-])c1,-17,1,-22,1,-5
COc1ccc(/C=N/Nc2ncnc3sc(C)c(C)c23)cc1,-1,-11,-9,2,-5
CCN(CC)S(=O)(=O)c1ccc(C(=O)NCCSc2c(-c3ccc(C)cc3)[nH]c3ccccc23)cc1,·,3,5,1,0
Cc1ccc(-n2nc(C)c3nc(CCC(=O)Nc4cccc(C)c4C)c(=O)n(C)c32)cc1,·,-6,-8,-1,1
Clc1ccc(/C=N/Nc2ccccn2)cc1,9,1,-31*,2,-9

# High-throughput results from PubChem.
